Measurements as given in PubChem BioAssay (NCI).
Compounds without any hit were thinned out: in the full panel of roughly 83,000, 20% have a hit.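 How to read the values: 0–100, growth inhibition (40 = 60% inhibited); 0, no net growth; -100 to 0, cell death (-40 = 40% of starting cells died; -100 = all dead).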 Unmarked numbers belong to inactive results. Active and inactive are the calls of the source. The calls were made as follows: active = growth percent below 10; inactive = the rest.

Key:
Test in all cases: NCI-60 one-dose screen, 48 h (100 = growth as untreated, 0 = no growth, -100 = all killed)
[1] = tested on: SR leukemia; settings: 10 µM unless noted
[2] = tested on: RPMI-8226 leukemia; settings: 10 µM unless noted
[3] = tested on: OVCAR-8 ovarian; settings: 10 µM unless noted
[4] = tested on: OVCAR-5 ovarian; settings: 10 µM unless noted
[5] = tested on: SK-OV-3 ovarian; settings: 10 µM unless noted
[6] = tested on: IGROV1 ovarian; settings: 10 µM unless noted
[7] = tested on: OVCAR-3 ovarian; settings: 10 µM unless noted
[8] = tested on: HS 578T breast; settings: 10 µM unless noted
[9] = tested on: NCI/ADR-RES ovarian; settings: 10 µM unless noted
[10] = tested on: BT-549 breast; settings: 10 µM unless noted
[11] = tested on: MDA-MB-435 melanoma; settings: 10 µM unless noted
[12] = tested on: SW-620 colon; settings: 10 µM unless noted
[13] = tested on: MCF7 breast; settings: 10 µM unless noted
[14] = tested on: HCT-116 colon; settings: 10 µM unless noted
[15] = tested on: HCC-2998 colon; settings: 10 µM unless noted
[16] = tested on: KM12 colon; settings: 10 µM unless noted
[17] = tested on: T-47D breast; settings: 10 µM unless noted
[18] = tested on: OVCAR-4 ovarian; settings: 10 µM

C[C@H]1[C@H](C)CC[C@]2(C(=O)O)CC[C@]3(C)C(=CC[C@@H]4[C@@]5(C)C/C(=C/c6cccnc6)[C@H](O)C(C)(C)[C@@H]5CC[C@]43C)[C@H]12
growth [1]: 25.4% [100 µM]
growth [2]: -4.1% [100 µM] (active)
growth [3]: 12.4% [100 µM]
growth [4]: -13.7% [100 µM] (active)
growth [5]: 5.9% [100 µM] (active)
growth [6]: 7.23% [100 µM] (active)
growth [7]: -39% [100 µM] (active)
growth [8]: 4.34% [100 µM] (active)
growth [9]: 1.11% [100 µM] (active)
growth [10]: -7.55% [100 µM] (active)
growth [11]: 7.2% [100 µM] (active)
growth [12]: 14.9% [100 µM]
growth [13]: 3.47% [100 µM] (active)
growth [14]: -24.6% [100 µM] (active)
growth [15]: -8.19% [100 µM] (active)
growth [16]: -37.1% [100 µM] (active)

C=C(C)[C@@H]1CC[C@]2(C(N)=O)CC[C@]3(C)[C@H](CC[C@@H]4[C@@]5(C)CC[C@H](O)C(C)(C)[C@@H]5CC[C@]43C)[C@@H]12
growth [1]: 15.5% [100 µM]
growth [2]: -19.8% [100 µM] (active)
growth [3]: -64.8% [100 µM] (active)
growth [4]: -21.6% [100 µM] (active)
growth [6]: -58.1% [100 µM] (active)
growth [7]: -46.6% [100 µM] (active)
growth [8]: -1.7% [100 µM] (active)
growth [9]: -8.91% [100 µM] (active)
growth [17]: -24.8% [100 µM] (active)
growth [10]: -21.6% [100 µM] (active)
growth [11]: -4.44% [100 µM] (active)
growth [12]: -4.49% [100 µM] (active)
growth [13]: -12.5% [100 µM] (active)
growth [14]: -24.8% [100 µM] (active)
growth [15]: -39% [100 µM] (active)
growth [16]: -63.5% [100 µM] (active)

Brc1ccc2c(c1)CN(C1CCCCC1)CO2
growth [1]: 96.3%
growth [2]: 103%
growth [3]: 114%
growth [4]: 97.9%
growth [6]: 107%
growth [7]: 116%
growth [8]: 91.7%
growth [9]: 97.5%
growth [17]: 96.2%
growth [11]: 103%
growth [12]: 100%
growth [13]: 106%
growth [14]: 108%
growth [15]: 102%
growth [16]: 100%

CO[C@H]1CC[C@@]2(C)C(=CC[C@H]3[C@@H]4C[C@H](O)C[C@@]4(C)CC[C@@H]32)C1
growth [1]: 14.1%
growth [2]: 54.5%
growth [3]: 82.5%
growth [4]: 102%
growth [5]: 39.1%
growth [6]: 53.8%
growth [7]: 28.7%
growth [8]: 60.8%
growth [9]: 39.1%
growth [17]: 54%
growth [11]: -16.9% (active)
growth [12]: 28.8%
growth [13]: 25.7%
growth [14]: 29.2%
growth [15]: 68.4%
growth [16]: 35.7%

O=C(N/N=C\c1cc(Cl)ccc1O)N/N=C/c1cc(Cl)ccc1O
growth [1]: 35.4%
growth [2]: 29.4%
growth [3]: 43.4%
growth [4]: 75.6%
growth [5]: 73.7%
growth [6]: 49.1%
growth [7]: 10.2%
growth [8]: 34.6%
growth [9]: 16%
growth [17]: 49.6%
growth [11]: 47.7%
growth [12]: 42.3%
growth [13]: 46.2%
growth [14]: 16%
growth [15]: 46.1%
growth [16]: 44.4%

C=C(CC(=O)OC)C(C)=O
growth [1]: 112%
growth [2]: 120%
growth [3]: 107%
growth [4]: 112%
growth [5]: 103%
growth [6]: 101%
growth [7]: 106%
growth [9]: 113%
growth [17]: 108%
growth [10]: 127%
growth [11]: 116%
growth [12]: 102%
growth [13]: 111%
growth [14]: 116%
growth [15]: 112%
growth [16]: 102%

CC1(C)CC[C@]2(C(=O)OC(=O)[C@]34CCC(C)(C)C[C@@H]3C3=CC[C@@H]5[C@@]6(C)CCC(=O)C(C)(C)[C@@H]6CC[C@@]5(C)[C@]3(C)CC4)CC[C@]3(C)C(=CC[C@@H]4[C@@]5(C)CCC(=O)C(C)(C)[C@@H]5CC[C@]43C)[C@H]2C1
growth [1]: 65% [100 µM]
growth [2]: 61% [100 µM]
growth [3]: 59.8% [100 µM]
growth [4]: 98.3% [100 µM]
growth [6]: 84.4% [100 µM]
growth [7]: 74% [100 µM]
growth [8]: 57.3% [100 µM]
growth [9]: 69.5% [100 µM]
growth [10]: 75.3% [100 µM]
growth [11]: 63.2% [100 µM]
growth [12]: 70% [100 µM]
growth [13]: 51.8% [100 µM]
growth [14]: 41% [100 µM]
growth [15]: 98.2% [100 µM]
growth [16]: 67.2% [100 µM]

O=C1Nc2ccccc2/C1=C/C(=O)c1ccc(N2CCOCC2)cc1
growth [1]: 26.7%
growth [2]: 79.6%
growth [3]: 82.9%
growth [4]: 96.9%
growth [5]: 106%
growth [6]: 70.3%
growth [7]: 60.9%
growth [8]: 84%
growth [9]: 100%
growth [11]: 96%
growth [12]: 51.6%
growth [13]: 79.5%
growth [14]: 92.2%
growth [15]: 101%
growth [16]: 105%

C=C(C)[C@@H]1CC[C@]2(COC(=O)c3ccccc3C(=O)O)CC[C@]3(C)[C@H](CC[C@@H]4[C@@]5(C)CC[C@H](OC(=O)c6ccccc6C(=O)O)C(C)(C)[C@@H]5CC[C@]43C)[C@@H]12
growth [1]: 63.8% [100 µM]
growth [2]: 28.4% [100 µM]
growth [3]: 46.7% [100 µM]
growth [4]: 105% [100 µM]
growth [5]: 47.9% [100 µM]
growth [6]: 31% [100 µM]
growth [7]: 2% [100 µM] (active)
growth [8]: -3.77% [100 µM] (active)
growth [9]: 23.1% [100 µM]
growth [10]: 28.1% [100 µM]
growth [11]: 30.8% [100 µM]
growth [12]: 41.7% [100 µM]
growth [13]: 48.6% [100 µM]
growth [14]: 21.3% [100 µM]
growth [15]: 4.42% [100 µM] (active)
growth [16]: 11.8% [100 µM]

O=C(N/N=C1\c2ccccc2-c2cccc(C(=O)O)c21)c1ccc(O)cc1
growth [1]: 110%
growth [3]: 97.4%
growth [4]: 102%
growth [18]: 101%
growth [5]: 101%
growth [6]: 97.6%
growth [7]: 96.6%
growth [8]: 82%
growth [9]: 99.8%
growth [17]: 104%
growth [10]: 83.7%
growth [11]: 99.1%
growth [12]: 84.3%
growth [14]: 99.4%
growth [15]: 98.9%
growth [16]: 105%

CCN(CC)c1ccc2cc(C(Nc3ccc(C)cc3)c3nnnn3C(C)(C)C)c(=O)oc2c1 (stereo not given)
growth [1]: 94.5%
growth [2]: 87.4%
growth [3]: 98.4%
growth [4]: 101%
growth [6]: 97.4%
growth [7]: 101%
growth [9]: 90.6%
growth [17]: 71.1%
growth [10]: 89.1%
growth [11]: 97.5%
growth [12]: 102%
growth [13]: 81.4%
growth [14]: 87.9%
growth [15]: 107%
growth [16]: 103%

Cc1cnc(N)nc1OCCNC(=O)c1cccc(-c2ccc(S(=O)(=O)Nc3ccc4c(c3)N(C(=O)C3CC3)CCC4)cc2)c1
growth [1]: 104%
growth [2]: 42.7%
growth [3]: 67.4%
growth [4]: 105%
growth [5]: 98.8%
growth [6]: 74%
growth [7]: 79.5%
growth [8]: 75.3%
growth [9]: 102%
growth [17]: 36.9%
growth [11]: 78.8%
growth [12]: 99.1%
growth [13]: 77.2%
growth [14]: 76.3%
growth [15]: 77.4%
growth [16]: 75.2%

Cc1cnc([C@]23CC[C@@H](C)[C@H](C)[C@H]2C2=CC[C@@H]4[C@@]5(C)Cc6c([nH]c7ccccc67)C(C)(C)[C@@H]5CC[C@@]4(C)[C@]2(C)CC3)o1
growth [1]: 121% [100 µM]
growth [2]: 26.6% [100 µM]
growth [3]: 39.3% [100 µM]
growth [4]: 59.7% [100 µM]
growth [5]: 73.9% [100 µM]
growth [6]: 25.9% [100 µM]
growth [7]: 83.8% [100 µM]
growth [8]: 70.2% [100 µM]
growth [9]: 68.3% [100 µM]
growth [17]: 58% [100 µM]
growth [11]: -16.7% [100 µM] (active)
growth [12]: 20.6% [100 µM]
growth [13]: 46.8% [100 µM]
growth [14]: 17.3% [100 µM]
growth [15]: 50% [100 µM]
growth [16]: 24.7% [100 µM]

NC(=O)c1cccc(-c2ccc(S(=O)(=O)Nc3ccc4c(c3)N(C(=O)C3CC3)CCC4)cc2)c1
growth [1]: 50.5%
growth [2]: 43.7%
growth [3]: 57%
growth [4]: 64.8%
growth [5]: 38.2%
growth [6]: 37.1%
growth [7]: 15.8%
growth [9]: 104%
growth [17]: 26.1%
growth [10]: 96.7%
growth [12]: 32.3%
growth [13]: 22.9%
growth [14]: 98.2%
growth [15]: 64.5%
growth [16]: 18.9%

CC(C)=CC/C=C(/C)[C@H]1CC[C@]2(C)[C@@H]1CC[C@@H]1[C@@]3(C)CCC(=O)NC(C)(C)[C@@H]3CC[C@]12C
growth [1]: 12.3% [100 µM]
growth [2]: -31.4% [100 µM] (active)
growth [3]: 0.344% [100 µM] (active)
growth [4]: 9.08% [100 µM] (active)
growth [5]: 38.6% [100 µM]
growth [6]: -67.6% [100 µM] (active)
growth [7]: -63.9% [100 µM] (active)
growth [8]: -17.7% [100 µM] (active)
growth [9]: 13% [100 µM]
growth [10]: -0.884% [100 µM] (active)
growth [11]: -4.47% [100 µM] (active)
growth [12]: -58.8% [100 µM] (active)
growth [13]: 8.52% [100 µM] (active)
growth [14]: -37.4% [100 µM] (active)
growth [15]: 5.26% [100 µM] (active)
growth [16]: -56% [100 µM] (active)
